Reference: PubChem BioAssay (EPA / NIEHS)
Results filed as inconclusive are left out. Activity calls are given as the source filed them. Rule for the calls, unless noted: active = hit-call score of the fitted dose curve at least 0.9, where 1 is the maximum; inconclusive = response in the unintended direction; inactive = score below 0.9.

Experiments:
[1] = TOX21_p53_BLA_p2_viability: Viability Assessment in the Tox21 HCT-116 p53 Agonism Beta-lactamase Assay, Phase 2 (AID 2283591);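 note: compound exposure lasted 16 h at 37 °C; actives lower the ATP signal meaning cytotoxicity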
In short: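 Cytotoxicity readout: CellTiter-Glo ATP luminescence, 30 min at room temperature, after the beta-lactamase read. Cells were HCT116 exposed 16 h at 37C to compounds pin-transferred at 217-fold dilution from DMSO stocks.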

[2] = target: Cellular tumor antigen p53 (Homo sapiens) (UniProt P04637); assay: TOX21_p53_BLA_p2_ratio: Tox21 HCT-116 p53 Agonism Beta-lactamase Assay, Ratio, Phase 2 (AID 2283592)
Chain of Cellular tumor antigen p53 (Homo sapiens) (P04637 whole entry, looked up): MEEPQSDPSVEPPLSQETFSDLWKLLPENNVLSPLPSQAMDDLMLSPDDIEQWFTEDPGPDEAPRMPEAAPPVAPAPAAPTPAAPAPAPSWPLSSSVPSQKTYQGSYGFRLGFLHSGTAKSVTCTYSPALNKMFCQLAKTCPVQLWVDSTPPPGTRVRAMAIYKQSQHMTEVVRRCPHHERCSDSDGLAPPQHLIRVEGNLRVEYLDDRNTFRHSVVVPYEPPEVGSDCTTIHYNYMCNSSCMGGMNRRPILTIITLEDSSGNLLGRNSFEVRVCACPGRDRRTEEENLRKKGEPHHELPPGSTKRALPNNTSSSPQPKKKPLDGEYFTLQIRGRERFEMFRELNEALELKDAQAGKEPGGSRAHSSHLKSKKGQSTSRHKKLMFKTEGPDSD
In short: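 Human colon HCT116 cells with an inducible p53 beta-lactamase reporter are exposed to test chemicals for 16 h at 37C. Reporter induction is read as the 460/530 nm emission ratio after CCF4-AM loading, normalized to DMSO.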

[3] = TOX21_p53_BLA_p3_viability: Viability Assessment in the Tox21 HCT-116 p53 Agonism Beta-lactamase Assay, Phase 3 (AID 2283593);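 note: cells exposed to compound for 16 h before reading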
In short: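 Cellular ATP was quantified by CellTiter-Glo luminescence, read after 30 min at room temperature. Beforehand, HCT116 cells (4000/well) received compound 5 h post-seeding, 217-fold diluted from DMSO, then incubated 16 h at 37C.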

[4] = target: Cellular tumor antigen p53 (Homo sapiens) (UniProt P04637); assay: TOX21_p53_BLA_p3_ratio: Tox21 HCT-116 p53 Agonism Beta-lactamase Assay, Ratio, Phase 3 (AID 2283596)
In short: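 HCT116 p53-bla cells (4000/well) given compound in DMSO (217-fold dilution) after 5 h, incubated 16 h at 37C. CCF4-AM substrate 2 h at room temperature; 460/530 nm emission ratio, gain fitted against DMSO.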

[5] = TOX21_p53_BLA_p5_viability: Viability Assessment in the Tox21 HCT-116 p53 Agonism Beta-lactamase Assay, Phase 5 (AID 2283600)
In short: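 Seeded cells (4000/well) settle 5 h before compound addition. Plates then incubate 16 h at 37C, receive FRET substrate for 2 h, and finally CellTiter-Glo, with luminescence measured after a 30 min room-temperature incubation.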

[6] = target: Cellular tumor antigen p53 (Homo sapiens) (UniProt P04637); assay: TOX21_p53_BLA_p4_ratio: Tox21 HCT-116 p53 Agonism Beta-lactamase Assay, Ratio, Phase 4 (AID 2283601)
In short: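 Signal is the blue/green (460nm/530nm) ratio of cleaved versus uncleaved CCF4-AM substrate, read after 2 h substrate loading. Cells were HCT116 carrying the p53-responsive beta-lactamase reporter, dosed 16 h at 37C, 5% CO2; CellTiter-Glo measured in parallel.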

[7] = UKN5_HCS_SBAD2_neurite_outgrowth: University of Konstanz (UKN) Leist Lab Neurite Outgrowth Assay in human iPSC-derived immature Dorsal Root Ganglia Neurons (UKN5) (AID 2284070; active = hit-call score of the fitted dose curve at least 0.9, where 1 is the maximum; inactive = score below 0.9); conditions: actives raise or lower the signal
In short: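 SBAD2 iPSC-derived immature peripheral neurons on Matrigel, 100.000 cells/cm2, medium with CHIR99021 (1.5 uM), SU5402 (5 uM), DAPT (5 uM); compound added 1 h post-seeding for 24 h. Calcein-AM neurite area by high-content imaging; Hoechst H-33342 viability; bidirectional fit vs DMSO.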

[8] = UKN4_HCS_LUHMES_neurite_outgrowth: University of Konstanz (UKN) Leist Lab Neurite Outgrowth Assay in human LUHMES cells (UKN4) (AID 2284206; active = hit-call score of the fitted dose curve at least 0.9, where 1 is the maximum; inactive = score below 0.9); conditions: actives raise or lower the signal
In short: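 Human LUHMES neuronal precursors, differentiated 2 days then replated without cAMP and GDNF, exposed to compounds for 24 h. Neurite area imaged by high-content microscopy after calcein-AM live staining; Hoechst H-33342 for viability; bidirectional fit versus DMSO.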

[9] = IUF_NPC1b_proliferation_BrdU_72hr: Leibniz Research Institute for Environmental Medicine (IUF) 72-hour Neural Progenitor Cell Bromodeoxyuridine (BrdU) Proliferation Assay (NPC1b) (AID 2284207; active = hit-call score of the fitted dose curve at least 0.9, where 1 is the maximum; inactive = score below 0.9)
In short: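 Proliferation of primary human neural progenitor cells: 72 h compound treatment at 37C, 5% CO2, pH 7.2-7.6, in EGF/FGF-containing medium. Readout is BrdU uptake (last 16 h) by chemiluminescent ELISA, normalised to DMSO.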

[10] = UKN4_HCS_LUHMES_cell_viability: Viability Assessment in the University of Konstanz (UKN) Leist Lab Neurite Outgrowth Assay in human LUHMES cells (UKN4) (AID 2284232; active = hit-call score of the fitted dose curve at least 0.9, where 1 is the maximum; inactive = score below 0.9)
In short: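 LUHMES precursors differentiated 2 days, replated at 30000 cells/well without cAMP/GDNF, then compound-treated 24 h. Viability from Hoechst H-33342 and calcein-AM live staining (30 min) by high-content fluorescence imaging; bidirectional fit versus DMSO.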

[11] = UKN2_HCS_IMR90_cell_viability: Viability Assessment in the University of Konstanz (UKN) Leist Lab Neural Crest Cell Migration Assay in human induced IMR90 Pluripotent Stem Cells (UKN2) (AID 2284233; active = hit-call score of the fitted dose curve at least 0.9, where 1 is the maximum; inactive = score below 0.9;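 note: viability of neural crest cells differentiated from IMR90 iPSC measured by calcein-AM fluorescence imaging; cells exposed to compound for 24 h after a 24 h migration phase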)
In short: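 Human IMR90-derived neural crest cells were allowed to migrate for 24 h into a cell-free zone, then exposed to test chemicals for 24 h. Calcein-AM and Hoechst staining with high-content imaging gave viability, analysed against DMSO baseline.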

[12] = IUF_NPC2c_oligodendrocyte_migration_120hr: Leibniz Research Institute for Environmental Medicine (IUF) 120-hour Neural Progenitor Cell Migration Assay for Oligodendrocyte Migration (NPC2c) (AID 2284297; active = hit-call score of the fitted dose curve at least 0.9, where 1 is the maximum; inactive = score below 0.9;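 note: O4-positive oligodendrocyte migration distance divided by radial glia migration distance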)
In short: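 Using fetal brain neural progenitor spheres differentiating in N2 medium at 37C, compounds were present for 120 h. Oligodendrocyte migration distance, normalized to radial glia migration, was measured from imaged O4 staining.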

[13] = IUF_NPC2a_radial_glia_migration_120hr: Leibniz Research Institute for Environmental Medicine (IUF) 120-hour Neural Progenitor Cell Migration Assay for Radial Glia Migration (NPC2a) (AID 2284298; active = hit-call score of the fitted dose curve at least 0.9, where 1 is the maximum; inactive = score below 0.9)
In short: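 Exposure of 0.3 mm primary hNPC spheres runs day 0 to 120 h with a half-volume medium change at day 3. Fixed cells get Hoechst staining; high-content analysis of nuclear positions yields radial glia migration distance per well, compared against DMSO controls.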

[14] = IUF_NPC2a_radial_glia_migration_72hr: Leibniz Research Institute for Environmental Medicine (IUF) 72-hour Neural Progenitor Cell Migration Assay for Radial Glia Migration (NPC2a) (AID 2284299; active = hit-call score of the fitted dose curve at least 0.9, where 1 is the maximum; inactive = score below 0.9)
In short: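 Human fetal neural progenitor spheres (0.3 mm) plated on poly-D-lysine/laminin in N2 differentiation medium and exposed from day 0 at 7 concentrations; radial glia migration distance from sphere edge measured at 72 h on brightfield images, mean of four directions, vs DMSO.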

[15] = IUF_NPC2b_neuronal_migration_120hr: Leibniz Research Institute for Environmental Medicine (IUF) 120-hour Neural Progenitor Cell Migration Assay for Neuron Migration (NPC2b) (AID 2284300; active = hit-call score of the fitted dose curve at least 0.9, where 1 is the maximum; inactive = score below 0.9)
In short: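 Fetal human NPC spheres migrate on PDL/laminin during 120 h compound treatment; neuronal migration distance, glia-normalized, scored versus DMSO control.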

[16] = IUF_NPC3_neuronal_differentiation_120hr: Leibniz Research Institute for Environmental Medicine (IUF) 120-hour Neuronal Differentiation Assay (NPC3) (AID 2284301; active = hit-call score of the fitted dose curve at least 0.9, where 1 is the maximum; inactive = score below 0.9)
In short: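 Single 0.3 mm neurospheres from human fetal cortex were plated in differentiation medium containing test compound. Medium was half-replaced on day 3. After 120 h cells were fixed, immunostained and imaged, and neuronal fraction was scored against DMSO control.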

[17] = IUF_NPC4_neurite_area_120hr: Leibniz Research Institute for Environmental Medicine (IUF) 120-hour Neuronal Morphology Assay for Neurite Area (NPC4) (AID 2284305)
In short: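 Neurite area is read out as the mean pixel area, excluding nuclei, of skeletonized TUBB3-positive neurons imaged after 120 h. Primary human neural progenitor spheres differentiated on poly-D-lysine/laminin with compound present from day 0. Activity was referenced to DMSO controls.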

[18] = IUF_NPC2-5_cytotoxicity_72hr: Cytotoxicity Assessment at 72 hours in the Leibniz Research Institute for Environmental Medicine (IUF) Neural Progenitor Cell Migration and Differentiation Assay for Cytotoxicity (NPC2-5) (AID 2284306);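 note: LDH release into supernatant measured by resorufin fluorescence marking membrane damage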
In short: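 Membrane integrity loss was scored from fluorescence (RFU) of resorufin generated by LDH in culture supernatant, 72 h after dosing. Differentiating human progenitor spheres received seven serial compound concentrations alongside a solvent control.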

[19] = IUF_NPC2-5_cytotoxicity_120hr: Cytotoxicity Assessment at 120 hours in the Leibniz Research Institute for Environmental Medicine (IUF) Neural Progenitor Cell Migration and Differentiation Assay (NPC2-5) (AID 2284307);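 note: LDH released into supernatant as membrane damage marker via resorufin fluorescence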
In short: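 Membrane-integrity loss is quantified by LDH in supernatant after five days of exposure of migrating, differentiating human fetal NPC spheres; seven serially diluted concentrations are tested with DMSO kept at or below 0.1%.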

[20] = IUF_NPC2-5_cell_number_120hr: Cell Number Assessment at 120 hours in the Leibniz Research Institute for Environmental Medicine (IUF) Neural Progenitor Cell Migration and Differentiation Assay (NPC2-5) (AID 2284308; active = hit-call score of the fitted dose curve at least 0.9, where 1 is the maximum; inactive = score below 0.9;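 note: count of Hoechst-stained nuclei in migration zone around plated human neural progenitor spheres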)
In short: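 Seven-point serial dilutions plus solvent control were applied to plated 0.3 mm hNPC spheres at differentiation start, with medium half-replaced at day 3. Nuclei positive for Hoechst in the migration zone were enumerated at 120 h.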

[21] = IUF_NPC2-5_viability_120hr: Viability Assessment at 120 hours in the Leibniz Research Institute for Environmental Medicine (IUF) Neural Progenitor Cell Migration and Differentiation Assay (NPC2-5) (AID 2284312; active = hit-call score of the fitted dose curve at least 0.9, where 1 is the maximum; inactive = score below 0.9)
In short: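 Alamar blue resorufin fluorescence read after 5 days of differentiation, with compound present from day 0 and replenished at day 3. Primary hNPC spheres on laminin-coated plates, 37C; seven concentrations plus solvent control, fitted against DMSO.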

[22] = IUF_NPC1_cytotoxicity_72hr: Cytotoxicity Assessment at 72 hours in the Leibniz Research Institute for Environmental Medicine (IUF) Neural Progenitor Cell Proliferation Assay (NPC1) (AID 2284332);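 note: rising LDH signal means more cytotoxicity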
In short: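 Human fetal neural progenitor spheres (0.3 mm) in EGF/FGF proliferation medium, 37C, exposed 72 h without renewal. LDH release in supernatant read by resorufin fluorescence; gain of signal scored relative to dynamic range.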

[23] = TOX21_p53_BLA_p4_viability: Viability Assessment in the Tox21 HCT-116 p53 Agonism Beta-lactamase Assay, Phase 4 (AID 2283597);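 note: hits lower the luminescence signal meaning cytotoxicity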
In short: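 Luminescent ATP readout (CellTiter-Glo, 30 min, room temperature) in the same wells as the p53 bla ratio. HCT116 cells were treated for 16 h at 37C with DMSO-dissolved compounds.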

[24] = target: Cellular tumor antigen p53 (Homo sapiens) (UniProt P04637); assay: TOX21_p53_BLA_p5_ratio: Tox21 HCT-116 p53 Agonism Beta-lactamase Assay, Ratio, Phase 5 (AID 2283599)
In short: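 Beta-lactamase reporter ratio (blue 460 nm over green 530 nm, 405 nm excitation) after 2 h CCF4-AM loading, in HCT-116 cells exposed 16 h at 37 C to compounds pinned at 217-fold dilution. Increases relative to DMSO baseline scored.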

Measured: AC50

CNC1(c2ccccc2Cl)CCCCC1=O (stereo not given)
active: [8] 34.1 µM | [16] 74.2 µM | [19] 1.48 µM
not listed: [23] | [24]
inactive: all other assays above

N#CC(C#N)=C(C#N)C#N
inactive: [1] | [2] | [3] | [4] | [5]

CC(C)(C)NCC(O)c1cc(Cl)c(N)c(Cl)c1 (stereo not given)
inactive: [1] | [2] | [3] | [4] | [6]

COC1=CC(=O)O[C@@H](CCc2ccccc2)C1
inactive: [1] | [2] | [3] | [23] | [24] | [5] | [6]

CN
inactive: [1] | [2] | [3] | [4] | [5] | [6]
